# Reference: PubChem BioAssay (Tox21)
# Values without a mark were called inactive. Records with an inconclusive call do not appear. Entries that show only a call come without a potency. Activity calls are given as the source filed them. Unless noted, calls come from the whole dose curve; as a rule, active = well fitted curve in the direction sought with a large enough effect in the repeat runs; inconclusive = weak or mixed curves; inactive = flat fitted curve, though single readings scatter.
# How the values were obtained:
# [1] = qHTS assay to test for compound auto fluorescence at 535 nm (green) in HEK293 cells (AID 720680)
# [2] = qHTS assay to test for compound auto fluorescence at 460 nm (blue) in HEK293 cell free culture (AID 720681)
# How it was run: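 Blue fluorescence (Ex 405/Em 460 nm, triamterene-equivalent) was read immediately after pin transfer of compound or DMSO into medium (DMEM, 10% FBS) without cells.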
# [3] = qHTS assay to test for compound auto fluorescence at 535 nm (green) in HEK293 cell free culture (AID 720682)
# How it was run: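 Green-channel intensity (Ex/Em 485/535 nm) was recorded from compound-treated wells containing only DMEM with 10% FBS. Fluorescein provided the equivalency standard.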
# [4] = qHTS assay to test for compound auto fluorescence at 590 nm (red) in HEK293 cell free culture (AID 720683)
# How it was run: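 Red-channel autofluorescence of compounds in culture medium (DMEM, 10% FBS), no cells, measured at 540/590 nm. Rose Bengal sodium is the reference fluorophore for equivalence.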
# [5] = qHTS assay to test for compound auto fluorescence at 460 nm (blue) in HepG2 cell free culture (AID 720685)
# How it was run: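 Compound (23 nL) or DMSO pinned into cell-free MEM with 10% FBS; blue fluorescence read at 405/460 nm excitation/emission, expressed as auto-fluorescence equivalency to triamterene.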
# [6] = qHTS assay to test for compound auto fluorescence at 535 nm (green) in HepG2 cell free culture (AID 720686)
# [7] = qHTS assay to test for compound auto fluorescence at 460 nm (blue) in HepG2 cells (AID 720687)
# How it was run: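 Blue-channel autofluorescence (Ex/Em 405/460 nm, triamterene-equivalent) was measured after 1 hr compound exposure at 37 C, 5% CO2. Cells were HepG2, plated overnight at 37 C in MEM plus 10% FBS.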
# [8] = biological target: Glucocorticoid receptor (Homo sapiens) (UniProt P04150); experiment: qHTS assay to identify small molecule agonists of the glucocorticoid receptor (GR) signaling pathway (AID 720691; active = well fitted activation curve with a large enough effect in the signal ratio in the repeat runs, not every such curve was filed as active; the % refers to the signal ratio)
# Glucocorticoid receptor (Homo sapiens), sequence (P04150 whole entry, looked up): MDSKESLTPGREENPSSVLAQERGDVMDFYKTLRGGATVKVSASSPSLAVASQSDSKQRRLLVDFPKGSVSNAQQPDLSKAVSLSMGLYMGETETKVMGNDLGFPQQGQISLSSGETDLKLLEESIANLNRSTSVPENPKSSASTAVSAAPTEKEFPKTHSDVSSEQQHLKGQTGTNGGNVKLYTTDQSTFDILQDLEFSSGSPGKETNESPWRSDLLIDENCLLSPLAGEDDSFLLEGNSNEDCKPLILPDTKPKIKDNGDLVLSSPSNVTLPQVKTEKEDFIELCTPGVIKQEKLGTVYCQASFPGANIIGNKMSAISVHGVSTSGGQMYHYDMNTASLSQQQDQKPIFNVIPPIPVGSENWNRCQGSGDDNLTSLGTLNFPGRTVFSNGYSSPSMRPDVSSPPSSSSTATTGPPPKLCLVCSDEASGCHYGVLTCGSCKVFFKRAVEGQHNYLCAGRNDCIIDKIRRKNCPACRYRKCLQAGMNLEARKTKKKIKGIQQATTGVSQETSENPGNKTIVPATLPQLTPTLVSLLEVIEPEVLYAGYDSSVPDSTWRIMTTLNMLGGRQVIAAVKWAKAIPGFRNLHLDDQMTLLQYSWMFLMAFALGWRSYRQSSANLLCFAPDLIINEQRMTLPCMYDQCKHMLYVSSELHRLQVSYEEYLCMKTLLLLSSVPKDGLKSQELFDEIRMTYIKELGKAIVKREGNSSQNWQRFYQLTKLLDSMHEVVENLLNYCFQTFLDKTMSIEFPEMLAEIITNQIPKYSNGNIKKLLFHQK
# How it was run: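 Reporter read-out: fluorescence intensity following 2 h room-temperature LiveBLAzer B/G FRET substrate loading. Prior step: GR-bla HeLa cells held 4 h, then treated 18 h at 37 C.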
# [9] = biological target: Glucocorticoid receptor (Homo sapiens) (UniProt P04150); experiment: qHTS assay to identify small molecule antagonists of the glucocorticoid receptor (GR) signaling pathway (AID 720692; active = well fitted inhibition curve with a large enough effect in the signal ratio in the repeat runs, not every such curve was filed as active; the % refers to the signal ratio; note: potency is the fitted concentration of half-maximal effect)
# How it was run: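 Dexamethasone (5 nM final) stimulated a stably integrated GRE-beta-lactamase reporter in HeLa cells during 18 h co-incubation with compounds; signal was quantified as fluorescence intensity of B/G FRET substrate after 2 h.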
# [10] = qHTS assay to test for compound auto fluorescence at 590 nm (red) in HepG2 cell free culture (AID 720684)
# How it was run: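 Plate contents were MEM with 10% FBS plus test compound or DMSO, no cells. Fluorescence was recorded with 540 nm excitation and 590 nm emission.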
smiles,measurement,setting,value
CNC(=O)Oc1ccccc1C(C)C,outcome,[1],inactive
same,outcome,[2],inactive
same,outcome,[3],inactive
same,outcome,[4],inactive
same,outcome,[5],inactive
same,outcome,[6],inactive
same,outcome,[7],inactive
same,Potency,[8],inactive
same,Potency,[9],inactive
COC1=CC(=O)O[C@@H](/C=C/c2ccccc2)C1,outcome,[1],inactive
same,outcome,[2],inactive
same,outcome,[4],inactive
same,outcome,[10],inactive
same,outcome,[5],inactive
same,outcome,[6],inactive
same,outcome,[7],inactive
same,Potency,[8],inactive
same,Potency,[9],inactive
CC(C)C(C)(N)C#N (stereo unspecified),outcome,[1],inactive
same,outcome,[2],inactive
same,outcome,[4],inactive
same,outcome,[10],inactive
same,outcome,[5],inactive
same,outcome,[6],inactive
same,outcome,[7],inactive
same,Potency,[8],inactive
same,Potency,[9],inactive
CC1=C2[C@H]3OC(=O)[C@@H](C)[C@@H]3CC[C@@]2(C)C=CC1=O,outcome,[1],inactive
same,outcome,[2],inactive
same,outcome,[3],inactive
same,outcome,[4],inactive
same,outcome,[5],inactive
same,outcome,[6],inactive
same,outcome,[7],inactive
same,Potency,[8],inactive
same,Potency,[9],inactive
CCOC(=O)C(Cl)Cc1cc(-n2nc(C)n(C(F)F)c2=O)c(F)cc1Cl (stereo unspecified),outcome,[1],inactive
same,outcome,[2],inactive
same,outcome,[4],inactive
same,outcome,[10],inactive
same,outcome,[5],inactive
same,outcome,[6],inactive
same,outcome,[7],inactive
same,Potency,[8],inactive
COc1ccc(CN2CCNCC2)c(OC)c1OC,"fluorescence, % of fluorescein",[1],0.0001% [at 18.6 µM]
same,"fluorescence, % of fluorescent control",[2],-0.0368% [at 18.6 µM]
same,"fluorescence, % of fluorescent control",[4],-0.395% [at 18.6 µM]
same,"fluorescence, % of fluorescent control",[5],-0.057% [at 18.6 µM]
same,"fluorescence, % of fluorescein control",[6],-0.137% [at 18.6 µM]
same,"fluorescence, % of fluorescent control",[7],-0.0322% [at 18.6 µM]
same,Potency,[8],inactive
same,Potency,[9],inactive
CC(C)N(Cc1ccccc1)C(=O)C(C)(C)C,outcome,[1],inactive
same,outcome,[2],inactive
same,outcome,[4],inactive
same,outcome,[10],inactive
same,outcome,[5],inactive
same,outcome,[6],inactive
same,outcome,[7],inactive
Cn1c(CCCC(=O)O)nc2cc(N(CCCl)CCCl)ccc21,outcome,[1],inactive
same,outcome,[2],inactive
same,outcome,[3],inactive
same,outcome,[4],inactive
same,outcome,[5],inactive
same,outcome,[6],inactive
same,outcome,[7],inactive
same,Potency,[8],inactive
same,Potency,[9],inactive
CCOC(=O)C(SP(=S)(OC)OC)c1ccccc1 (stereo unspecified),outcome,[1],inactive
same,outcome,[2],inactive
same,outcome,[4],inactive
same,outcome,[10],inactive
same,outcome,[5],inactive
same,outcome,[6],inactive
same,outcome,[7],inactive
same,Potency,[8],inactive
COc1ccccc1OC,outcome,[1],inactive
same,outcome,[2],inactive
same,outcome,[4],inactive
same,outcome,[10],inactive
same,outcome,[5],inactive
same,outcome,[6],inactive
same,outcome,[7],inactive
same,Potency,[8],inactive
same,Potency,[9],inactive
Cc1ccc(Cl)c(O)c1,outcome,[1],inactive
same,outcome,[2],inactive
same,outcome,[4],inactive
same,outcome,[10],inactive
same,outcome,[5],inactive
same,outcome,[6],inactive
same,outcome,[7],inactive
same,Potency,[8],inactive
same,Potency,[9],inactive
CCC1(c2ccccc2)C(=O)N(COC)C(=O)N(COC)C1=O,outcome,[1],inactive
same,outcome,[2],inactive
same,outcome,[4],inactive
same,outcome,[10],inactive
same,outcome,[5],inactive
same,outcome,[6],inactive
same,outcome,[7],inactive
same,Potency,[8],inactive
same,Potency,[9],inactive
CCNc1nc(NCC)nc(SC)n1,outcome,[1],inactive
same,outcome,[2],inactive
same,outcome,[4],inactive
same,outcome,[10],inactive
same,outcome,[5],inactive
same,outcome,[6],inactive
same,outcome,[7],inactive
same,Potency,[8],inactive
same,Potency,[9],inactive
c1ccc2c(c1)CCNC2,outcome,[1],inactive
same,outcome,[2],inactive
same,outcome,[4],inactive
same,outcome,[10],inactive
same,outcome,[5],inactive
same,outcome,[6],inactive
same,outcome,[7],inactive
O=c1[nH]c2ccccc2o1,outcome,[1],inactive
same,outcome,[2],inactive
same,outcome,[4],inactive
same,outcome,[10],inactive
same,outcome,[5],inactive
same,outcome,[6],inactive
same,outcome,[7],inactive
same,Potency,[8],inactive
CC(C)[C@]12CC(=O)[C@H](C)[C@H]1C2,outcome,[1],inactive
same,outcome,[2],inactive
same,outcome,[4],inactive
same,outcome,[10],inactive
same,outcome,[5],inactive
same,outcome,[6],inactive
same,outcome,[7],inactive
CCC1(CC)C(=O)C=CNC1=O,outcome,[1],inactive
same,outcome,[2],inactive
same,outcome,[3],inactive
same,outcome,[4],inactive
same,outcome,[5],inactive
same,outcome,[6],inactive
same,outcome,[7],inactive
same,Potency,[8],inactive
same,Potency,[9],inactive
O=[N+]([O-])c1cccc(CCl)c1,outcome,[1],inactive
same,outcome,[2],inactive
same,outcome,[4],inactive
same,outcome,[10],inactive
same,outcome,[5],inactive
same,outcome,[6],inactive
same,outcome,[7],inactive
same,Potency,[8],inactive
same,Potency,[9],inactive
O=C(NC(=O)c1c(F)cccc1F)Nc1cc(Cl)c(F)c(Cl)c1F,outcome,[1],inactive
same,outcome,[2],inactive
same,outcome,[4],inactive
same,outcome,[10],inactive
same,outcome,[5],inactive
same,outcome,[6],inactive
same,outcome,[7],inactive
same,Potency,[8],inactive
O=C(Cl)CCl,outcome,[1],inactive
same,outcome,[2],inactive
same,outcome,[4],inactive
same,outcome,[10],inactive
same,outcome,[5],inactive
same,outcome,[6],inactive
same,outcome,[7],inactive
C=CCN1CC[C@]23CCCC[C@H]2[C@H]1Cc1ccc(O)cc13,outcome,[1],inactive
same,outcome,[2],inactive
same,outcome,[4],inactive
same,outcome,[10],inactive
same,outcome,[5],inactive
same,outcome,[6],inactive
same,outcome,[7],inactive
same,Potency,[8],inactive
C=C(Cl)CSC(=S)N(CC)CC,outcome,[1],inactive
same,outcome,[2],inactive
same,outcome,[4],inactive
same,outcome,[5],inactive
same,outcome,[6],inactive
same,outcome,[7],inactive
Clc1nc(Cl)nc(Nc2ccccc2Cl)n1,outcome,[1],inactive
same,outcome,[2],inactive
same,outcome,[3],inactive
same,outcome,[4],inactive
same,outcome,[5],inactive
same,outcome,[6],inactive
same,outcome,[7],inactive
same,Potency,[8],inactive
same,Potency,[9],inactive
OCC(Cl)CCl (stereo unspecified),outcome,[1],inactive
same,outcome,[2],inactive
same,outcome,[4],inactive
same,outcome,[10],inactive
same,outcome,[5],inactive
same,outcome,[6],inactive
same,outcome,[7],inactive
same,Potency,[8],inactive
CC#Cc1cc(C)nc(Nc2ccccc2)n1,outcome,[1],inactive
same,outcome,[2],inactive
same,outcome,[3],inactive
same,outcome,[4],inactive
same,outcome,[5],inactive
same,outcome,[6],inactive
same,outcome,[7],inactive
same,Potency,[8],inactive
same,Potency,[9],54.9 µM (active)
C/C=C/CC#N,outcome,[1],inactive
same,outcome,[2],inactive
same,outcome,[4],inactive
same,outcome,[10],inactive
same,outcome,[5],inactive
same,outcome,[6],inactive
same,outcome,[7],inactive
Nc1c(Cl)c(F)nc(OCC(=O)O)c1Cl,outcome,[1],inactive
same,outcome,[2],inactive
same,outcome,[4],inactive
same,outcome,[10],inactive
same,outcome,[5],inactive
same,outcome,[6],inactive
same,outcome,[7],inactive
same,Potency,[8],inactive
same,Potency,[9],inactive
NCCOS(=O)(=O)O,outcome,[1],inactive
same,outcome,[2],inactive
same,outcome,[4],inactive
same,outcome,[10],inactive
same,outcome,[5],inactive
same,outcome,[6],inactive
same,outcome,[7],inactive
same,Potency,[8],inactive
same,Potency,[9],inactive
O=S1(=O)OCCO1,outcome,[1],inactive
same,outcome,[2],inactive
same,outcome,[4],inactive
same,outcome,[10],inactive
same,outcome,[5],inactive
same,outcome,[6],inactive
same,outcome,[7],inactive
same,Potency,[8],inactive
CN1C(=O)COc2c(C(=O)NC3CN4CCC3CC4)cc(Cl)cc21 (stereo unspecified),outcome,[1],inactive
same,outcome,[2],inactive
same,outcome,[4],inactive
same,outcome,[10],inactive
same,outcome,[5],inactive
same,outcome,[6],inactive
same,outcome,[7],inactive
CCCCCCCCBr,outcome,[1],inactive
same,outcome,[2],inactive
same,outcome,[4],inactive
same,outcome,[10],inactive
same,outcome,[5],inactive
same,outcome,[6],inactive
same,outcome,[7],inactive
same,Potency,[8],inactive
same,Potency,[9],inactive
Clc1cc2c(cc1Cl)Oc1cc(Cl)c(Cl)cc1O2,"fluorescence, % of fluorescein",[1],0.0035% [at 0.37 µM]
same,"fluorescence, % of fluorescent control",[2],-0.0164% [at 0.37 µM]
same,"fluorescence, % of fluorescent control",[4],0.0291% [at 0.37 µM]
same,"fluorescence, % of Rose Bengal",[10],-0.248% [at 0.37 µM]
same,"fluorescence, % of fluorescent control",[5],-0.0614% [at 0.37 µM]
same,"fluorescence, % of fluorescein control",[6],-0.0284% [at 0.37 µM]
same,"fluorescence, % of fluorescent control",[7],-0.0066% [at 0.37 µM]
same,activation,[8],-3.18% [at 0.28 µM]
same,"activity change, negative = inhibition",[9],-20.7% [at 0.284 µM]
COc1ccc2c(C(=O)c3ccc(Cl)cc3)c(C)n(CC(=O)O)c2c1,outcome,[1],inactive
same,outcome,[2],inactive
same,outcome,[4],inactive
same,outcome,[10],inactive
same,outcome,[5],inactive
same,outcome,[6],inactive
same,outcome,[7],inactive
same,Potency,[9],inactive
Brc1c(Br)c(Br)c(Br)c(Br)c1Br,"fluorescence, % of fluorescein",[1],-0.0363% [at 3.72 µM]
same,"fluorescence, % of fluorescent control",[2],0.241% [at 3.72 µM]
same,activity change,[3],0.039% [at 3.72 µM]
same,"fluorescence, % of fluorescent control",[4],-0.398% [at 3.72 µM]
same,"fluorescence, % of fluorescent control",[5],0.0001% [at 3.72 µM]
same,"fluorescence, % of fluorescein control",[6],0.0083% [at 3.72 µM]
same,"fluorescence, % of fluorescent control",[7],0.182% [at 3.72 µM]
same,activation,[8],0.883% [at 6.9 µM]
same,"activity change, negative = inhibition",[9],4.46% [at 7.04 µM]
CNC(=O)NC(O)C(Cl)(Cl)Cl (stereo unspecified),outcome,[1],inactive
same,outcome,[2],inactive
same,outcome,[4],inactive
same,outcome,[10],inactive
same,outcome,[5],inactive
same,outcome,[6],inactive
same,outcome,[7],inactive
C=C(Cl)CCl,outcome,[1],inactive
same,outcome,[2],inactive
same,outcome,[4],inactive
same,outcome,[10],inactive
same,outcome,[5],inactive
same,outcome,[6],inactive
same,outcome,[7],inactive
same,Potency,[8],inactive
same,Potency,[9],inactive
CCC(=O)c1ccc(Cl)cc1,outcome,[1],inactive
same,outcome,[2],inactive
same,outcome,[3],inactive
same,outcome,[4],inactive
same,outcome,[5],inactive
same,outcome,[6],inactive
same,outcome,[7],inactive
same,Potency,[8],inactive
same,Potency,[9],inactive
CCCOc1nn(C(=O)NS(=O)(=O)c2ccccc2C(=O)OC)c(=O)n1C,outcome,[1],inactive
same,outcome,[2],inactive
same,outcome,[3],inactive
same,outcome,[4],inactive
same,outcome,[5],inactive
same,outcome,[6],inactive
same,outcome,[7],inactive
same,Potency,[8],inactive
same,Potency,[9],inactive
